Records with an inconclusive call do not appear. The source made the active and inactive calls. Unless noted, calls follow the shape of the dose curve; as a rule, active = well fitted curve in the direction sought with a large enough effect in the repeat runs; inconclusive = weak or mixed curves; inactive = no such curve, though single readings can be large; an effect the other way counts as inactive or inconclusive.
Key:
[1] = qHTS assay for small molecule agonists of the p53 signaling pathway (AID 651631; calls by dose curve; also: nearly all actives have a fitted effect of over 15% in size)
Summary of the method: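 Agonist mode screen using a stably integrated beta-lactamase gene under p53 response elements in HCT-116 cells. Compound exposure lasts 16 h at 37 °C; fluorescence intensity is measured following 2 h FRET substrate loading.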

[2] = qHTS assay for small molecule agonists of the p53 signaling pathway - cell viability (AID 651633; calls by dose curve;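 also: p53RE-bla HCT reporter cells with a stable beta-lactamase p53 reporter; series mostly up to about 83 µM; nearly all actives have a fitted effect of over 30% in size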)
Summary of the method: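 p53RE-bla cells, seeded at 4,000 per well and rested 5 h at 37 C/5% CO2, received compounds in DMSO for 16 h at 37 C. CellTiter-Glo was then added, and luminescence was read after 30 min at room temperature to gauge cytotoxicity.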

[3] = qHTS assay for small molecules that induce genotoxicity in human embryonic kidney cells expressing luciferase-tagged ATAD5 - cell viability (AID 651634; calls by dose curve; also: nearly all actives have a fitted effect of over 25% in size)
Summary of the method: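 HEK293T cells expressing luciferase-tagged ATAD5 were exposed to compound or DMSO for 15.5 hr at 37C, 5% CO2. Viability was then read as live-cell protease activity by CellTiter-Fluor fluorescence after 30 min at 37C.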

[4] = qHTS assay for small molecule disruptors of the mitochondrial membrane potential - cell viability (AID 720634; calls by dose curve;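 also: human HepG2 liver cancer cells; series mostly up to about 83 µM; nearly all actives have a fitted effect of over 20% in size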)
Summary of the method: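 HepG2 cells seeded overnight at 37 C, then exposed to compound or DMSO for 1 hr at 37 C, 5% CO2. m-MPI dye added, then CellTiter-Glo for 30 min at room temperature; viability read as ATP luminescence.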

[5] = qHTS assay for small molecule disruptors of the mitochondrial membrane potential (AID 720635); also: potency is read from the fitted curve at half-maximal effect
Summary of the method: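 HepG2 cells (2,000/well) attached overnight at 37C, then took compound for 1 hr at 37C, 5% CO2. Mito-MPS dye was added for 30 min; fluorescence was read at 490/535 nm (monomers) and 540/590 nm (aggregates).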

[6] = qHTS assay to test for compound auto fluorescence at 590 nm (red) in HepG2 cells (AID 720674)
Summary of the method: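 Compound auto-fluorescence is scored relative to Rose Bengal sodium, measured at 540/590 nm in live HepG2 cultures after 1 hr compound contact (37 C, 5% CO2).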

[7] = qHTS assay to test for compound auto fluorescence at 535 nm (green) in HepG2 cells (AID 720675)
[8] = qHTS assay to test for compound auto fluorescence at 460 nm (blue) in HEK293 cells (AID 720678)
Summary of the method: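 Cells were seeded and left to adhere for 4-5 hr at 37C. Compounds were then pin-transferred. After an overnight incubation at 37C under 5% CO2, intrinsic fluorescence at 405/460 nm was measured and referenced to triamterene.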

[9] = qHTS assay to test for compound auto fluorescence at 590 nm (red) in HEK293 cells (AID 720679)
Summary of the method: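 Each well held 2,000 HEK293 cells in medium containing 10% dialyzed FBS. Following 4-5 hr attachment at 37C, 23 nL test compound or DMSO was added; plates sat overnight, and red fluorescence (540/590nm) was recorded.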

[10] = qHTS assay to test for compound auto fluorescence at 535 nm (green) in HEK293 cells (AID 720680)
[11] = qHTS assay to test for compound auto fluorescence at 460 nm (blue) in HEK293 cell free culture (AID 720681)
Summary of the method: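 Test compounds were pinned into cell-free culture medium (DMEM with 10% FBS) and fluorescence was read directly at Ex/Em 405/460 nm. Signals were expressed as fluorescence equivalents of triamterene, with DMSO vehicle as control.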

[12] = qHTS assay to test for compound auto fluorescence at 535 nm (green) in HEK293 cell free culture (AID 720682)
Summary of the method: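 No cells present: wells hold DMEM supplemented with 10% FBS, into which compound or vehicle is pinned. Green emission is then recorded (485 nm excitation, 535 nm emission) and scaled to fluorescein.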

[13] = qHTS assay to test for compound auto fluorescence at 590 nm (red) in HEK293 cell free culture (AID 720683)
Summary of the method: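 Tox21 10K library compounds were pinned into cell-free DMEM with 10% FBS and fluorescence was read at excitation 540 nm. Activity is expressed as Rose Bengal sodium equivalency.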

[14] = qHTS assay to test for compound auto fluorescence at 590 nm (red) in HepG2 cell free culture (AID 720684)
Summary of the method: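 Measured in medium alone (MEM containing 10% FBS) following pintool addition of compound; emission at 590 nm with 540 nm excitation, referenced to Rose Bengal sodium.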

[15] = qHTS assay to test for compound auto fluorescence at 460 nm (blue) in HepG2 cell free culture (AID 720685)
Summary of the method: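 Compound (23 nL) or DMSO pinned into cell-free MEM with 10% FBS; blue fluorescence read at 405/460 nm excitation/emission, expressed as auto-fluorescence equivalency to triamterene.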

[16] = qHTS assay to test for compound auto fluorescence at 535 nm (green) in HepG2 cell free culture (AID 720686)
[17] = qHTS assay to test for compound auto fluorescence at 460 nm (blue) in HepG2 cells (AID 720687)
Summary of the method: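 Cells (2,000/well in MEM with 10% FBS) attached overnight at 37 C, then were exposed to compound or DMSO for 1 hr at 37 C, 5% CO2. Fluorescence read at Ex/Em 405/460 nm, expressed as triamterene-equivalent signal.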

[18] = molecular target: Glucocorticoid receptor (Homo sapiens) (UniProt P04150); experiment: qHTS assay to identify small molecule agonists of the glucocorticoid receptor (GR) signaling pathway (AID 720691; active = well fitted activation curve with a large enough effect in the signal ratio in the repeat runs, not every such curve was filed as active; the % refers to the signal ratio)
Sequence of Glucocorticoid receptor (Homo sapiens) (P04150 whole entry, looked up): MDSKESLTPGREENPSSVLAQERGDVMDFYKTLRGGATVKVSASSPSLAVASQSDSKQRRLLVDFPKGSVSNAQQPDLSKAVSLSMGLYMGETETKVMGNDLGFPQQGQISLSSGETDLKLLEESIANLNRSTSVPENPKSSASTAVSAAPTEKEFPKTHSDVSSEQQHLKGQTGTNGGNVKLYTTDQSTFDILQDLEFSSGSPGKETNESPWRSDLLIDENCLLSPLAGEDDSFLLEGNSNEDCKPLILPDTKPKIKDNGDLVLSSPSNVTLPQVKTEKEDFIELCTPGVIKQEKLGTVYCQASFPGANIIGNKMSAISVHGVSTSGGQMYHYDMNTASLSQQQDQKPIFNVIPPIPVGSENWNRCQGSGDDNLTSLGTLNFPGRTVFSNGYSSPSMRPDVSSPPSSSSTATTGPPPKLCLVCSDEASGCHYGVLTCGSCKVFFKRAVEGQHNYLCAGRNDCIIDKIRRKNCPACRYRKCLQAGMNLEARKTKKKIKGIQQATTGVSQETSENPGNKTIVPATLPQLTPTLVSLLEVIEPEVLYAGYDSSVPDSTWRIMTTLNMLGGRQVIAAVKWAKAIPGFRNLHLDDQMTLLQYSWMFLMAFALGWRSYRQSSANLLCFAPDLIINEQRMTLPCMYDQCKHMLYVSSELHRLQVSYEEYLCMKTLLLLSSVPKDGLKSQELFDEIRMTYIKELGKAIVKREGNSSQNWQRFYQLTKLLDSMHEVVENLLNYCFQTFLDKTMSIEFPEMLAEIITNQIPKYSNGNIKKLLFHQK
Summary of the method: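 GR-bla HeLa cells (beta-lactamase reporter under glucocorticoid response element) were plated 4 h at 37 C/5% CO2, given compounds in DMSO, and incubated 18 h at 37 C. LiveBLAzer B/G FRET substrate was added for 2 h at room temperature, then fluorescence intensity read.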

[19] = molecular target: Glucocorticoid receptor (Homo sapiens) (UniProt P04150); experiment: qHTS assay to identify small molecule antagonists of the glucocorticoid receptor (GR) signaling pathway (AID 720692; active = well fitted inhibition curve with a large enough effect in the signal ratio in the repeat runs, not every such curve was filed as active; the % refers to the signal ratio)
Summary of the method: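 GR-bla HeLa cells (beta-lactamase reporter under glucocorticoid response element) were pre-plated 4 h at 37 C, treated with compounds plus 5 nM dexamethasone (final) for 18 h, then read by LiveBLAzer B/G FRET fluorescence after 2 h.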

[20] = qHTS assay for small molecules that induce genotoxicity in human embryonic kidney cells expressing luciferase-tagged ATAD5 (AID 651632); also: nearly all actives have a fitted effect of over 15% in size
Summary of the method: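 HEK293T cells carrying a luciferase reporter tagged to ATAD5 were exposed to compound or DMSO vehicle for 16 hr at 37C, 5% CO2. Amplite was added, and after 30 min at room temperature luciferase activity was read as a marker of ATAD5 induction.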
% is scaled to controls: 0 for no effect and ±100 for the full control effect.

NCCS
inactive: outcome [1] | outcome [2] | Potency [3] | outcome [4] | Potency [5] | outcome [6] | outcome [7] | outcome [8] | outcome [9] | outcome [10] | outcome [11] | outcome [12] | outcome [13] | outcome [14] | outcome [15] | outcome [16] | outcome [17]

Cc1ccc(S(=O)(=O)O)c(C)c1
inactive: outcome [1] | outcome [2] | Potency [3] | outcome [4] | outcome [6] | outcome [7] | outcome [9] | outcome [10] | outcome [11] | outcome [12] | outcome [13] | outcome [14] | outcome [15] | outcome [16] | outcome [17] | Potency [18] | outcome [19]

CCOC(=O)c1ccc(OC(=O)CCCCCN=C(N)N)cc1
inactive: outcome [1] | outcome [2] | Potency [3] | outcome [4] | Potency [5] | fluorescence, relative to Rose Bengal [6] -0.309% [at 18.6 µM] | fluorescence, % of fluorescein control [7] 0.0329% [at 18.6 µM] | fluorescence, % of triamterene [8] -0.0421% [at 18.6 µM] | fluorescence, % of fluorescent control [9] 0.895% [at 18.6 µM] | fluorescence, % of fluorescein [10] -0.102% [at 18.6 µM] | fluorescence, % of fluorescent control [11] -0.0274% [at 18.6 µM] | activity change [12] -0.162% [at 18.6 µM] | fluorescence, % of fluorescent control [13] 0.226% [at 18.6 µM] | fluorescence, % of Rose Bengal [14] -0.0877% [at 18.6 µM] | fluorescence, % of fluorescent control [15] 0.0222% [at 18.6 µM] | fluorescence, % of fluorescein control [16] -0.0655% [at 18.6 µM] | fluorescence, % of fluorescent control [17] 0.0159% [at 18.6 µM]

C=CC(OCC)OCC
inactive: outcome [1] | outcome [2] | Potency [3] | outcome [4] | outcome [6] | outcome [7] | outcome [8] | outcome [9] | outcome [10] | outcome [11] | outcome [12] | outcome [13] | outcome [14] | outcome [15] | outcome [16] | outcome [17]

CCCC/C=C/C=C\C=O
inactive: outcome [1] | outcome [2] | Potency [3] | outcome [4] | outcome [6] | outcome [7] | outcome [8] | outcome [9] | outcome [10] | outcome [11] | outcome [12] | outcome [13] | outcome [14] | outcome [15] | outcome [16] | outcome [17]

O=C(c1ccc(O)cc1)c1ccc(O)c(O)c1O
active: Potency [5] 27.4 µM
inactive: outcome [1] | Potency [20] | outcome [2] | outcome [4] | outcome [6] | outcome [7] | outcome [10] | outcome [11] | outcome [13] | outcome [14] | outcome [15] | outcome [16] | outcome [17] | Potency [18]

O=P(O)(O)OP(=O)(O)O
inactive: outcome [1] | outcome [2] | Potency [3] | outcome [4] | Potency [5] | outcome [6] | outcome [7] | outcome [8] | outcome [9] | outcome [10] | outcome [11] | outcome [12] | outcome [13] | outcome [15] | outcome [16] | outcome [17] | outcome [19]

CC(=O)Nc1ccc(S(=O)(=O)Nc2ccc([N+](=O)[O-])cc2)cc1
inactive: outcome [1] | Potency [20] | outcome [2] | outcome [4] | outcome [6] | outcome [7] | outcome [9] | outcome [10] | outcome [11] | outcome [12] | outcome [13] | outcome [14] | outcome [15] | outcome [16] | outcome [17] | Potency [18] | outcome [19]

Reference: PubChem BioAssay (Tox21)
